# Reference: PubChem BioAssay (NCATS)
# “And” between values parts separate entries of the source, which are not always exact repeats. Equal values may be shown once. Records with an inconclusive call do not appear. Where a call stands in place of a potency, no number is given. The source made the active and inactive calls. Unless noted, calls follow the shape of the full dose curve.
# Columns and labels:
# [1] = Cell Viability - LYMP2-012 (AID 982; active = well fitted curve in the direction sought with a large enough effect; an effect the other way counts as inactive or inconclusive;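 also: cellular ATP by luciferase luminescence where a drop means cytotoxicity; cells exposed to compound for one day before reading; nearly all actives have a fitted effect of over 55% in size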)
# [2] = Cell Viability - LYMP2-016 (AID 984; active = well fitted curve in the direction sought with a large enough effect; an effect the other way counts as inactive or inconclusive;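 also: cells exposed to compound for 24 hours at 37 °C; nearly all actives have a fitted effect of over 55% in size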)
# Procedure, shortened: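 Cells were seeded at 2500 per well and rested 5 hr before a 24 hr compound exposure at 37 C. Viability was then gauged as cellular ATP by luciferase luminescence, with AC50 values fitted to the Hill equation.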
# [3] = Cell Viability - LYMP2-018 (AID 985; active = well fitted curve in the direction sought with a large enough effect; an effect the other way counts as inactive or inconclusive; also: nearly all actives have a fitted effect of over 50% in size)
# Procedure, shortened: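 Viability read as CellTiter-Glo luminescence (cellular ATP) after 24 hr compound exposure at 37 C of 2500 LYMP2-018 lymphoblastoid cells/well, pre-plated 5 hr. Hill-equation modelling gave AC50.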
# [4] = Cell Viability - LYMP2-024 (AID 988; active = well fitted curve in the direction sought with a large enough effect; an effect the other way counts as inactive or inconclusive; also: nearly all actives have a fitted effect of over 60% in size)
# Procedure, shortened: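 Cytotoxicity was taken as a decrease in ATP (CellTiter-Glo luminescence) after 24 hr compound exposure at 37 C of LYMP2-024 lymphoblastoid cells, 2500 cells/well. Concentration-response data were fitted to the Hill equation to give AC50.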
# [5] = Cell Viability - LYMP2-026 (AID 989; active = well fitted curve in the direction sought with a large enough effect; an effect the other way counts as inactive or inconclusive; also: nearly all actives have a fitted effect of over 50% in size)
# Procedure, shortened: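 Cytotoxicity read as ATP-dependent luminescence (CellTiter-Glo, 30 min room temperature) after 24 h compound treatment at 37 C. LYMP2-026 lymphoblastoid line seeded at 2500 cells/well; AC50 derived by standard Hill equation.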
# [6] = Cell Viability - LYMP1-002 - Assay at 40 hr (AID 994; active = well fitted curve in the direction sought with a large enough effect; an effect the other way counts as inactive or inconclusive; also: nearly all actives have a fitted effect of over 60% in size)
# Procedure, shortened: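 Cytotoxicity was read as loss of cellular ATP (CellTiter-Glo luminescence) after 40 hr compound exposure at 37 C of 2500 LYMP1-002 lymphoblastoid cells per well. Concentration-response data were fitted with the standard Hill equation to give AC50.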
# [7] = qHTS Assay for Identification of Small Molecule Inducers of Hypoxia Response (AID 2120; active = well fitted curve in the direction sought with a large enough effect in the signal ratio, with a control signal flat, not every such curve was filed as active; the % refers to the signal ratio)
# Procedure, shortened: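 Reporter induction read as the CCF4 blue/green (460nm/530nm) emission ratio after 2.5 h dye loading at room temperature. ME-180 HRE-beta-lactamase cells received titrated compounds for 17 h at 37 degrees Celsius; AC50 values derived.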
# [8] = molecular target: Estrogen receptor (Homo sapiens) (UniProt P03372); test: qHTS assay for small molecule antagonists of estrogen receptor alpha signaling (AID 588513; active = well fitted curve in the direction sought with a large enough effect in the signal ratio, with a control signal flat, not every such curve was filed as active; the % refers to the signal ratio)
# Procedure, shortened: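 Fluorescence from CCF4 substrate after 2 h at room temperature gave reporter activity; cells had been exposed to compound and 0.5nM 17-beta-estradiol for 18 h at 37 C. Hill-equation fitting yielded IC50 and maximal response.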
# [9] = molecular target: Estrogen receptor (Homo sapiens) (UniProt P03372); test: qHTS assay for small molecule agonists of estrogen receptor alpha signaling (AID 588514); also: nearly all actives have a fitted effect of over 70% in size
# Procedure, shortened: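 EC50 and efficacy came from Hill fits of beta-lactamase reporter signal (CCF4 dye, 2 h at room temperature) scaled between DMSO and 20 nM 17-beta-estradiol. Agonist mode: HEK293 ER-alpha-UAS-bla cells in charcoal/dextran-stripped serum medium, 18 h compound exposure at 37 C.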
# [10] = molecular target: Bile acid receptor (Homo sapiens) (UniProt Q96RI1); test: qHTS assay for small molecule antagonists of farnesoid X receptor signaling (AID 588526)
# Procedure, shortened: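 Antagonist mode: titrated compounds tested against chenodeoxycholic acid stimulation (normalized to 50 uM CDCA and DMSO) in GeneBLAzer HEK293T cells for 16 h. Beta-lactamase read by CCF4 fluorescence; IC50 from Hill fits.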
# [11] = molecular target: Glucocorticoid receptor (Homo sapiens) (UniProt P04150); test: qHTS assay for small molecule agonists of glucocorticoid receptor signaling (AID 588532; active = well fitted curve in the direction sought with a large enough effect in the signal ratio, with a control signal flat; the % refers to the signal ratio); conditions: HeLa MMTV-bla, beta-lactamase ratio, agonist, 18 h; stronger effect = higher value; percent of dexamethasone control, DMSO zero
# Procedure, shortened: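 HeLa GRE-bla reporter cells; 18 h compound exposure at 37 C; 2 h CCF4 loading at room temperature; fluorescence at 460 and 530 nm; EC50 by Hill equation.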
# [12] = molecular target: Glucocorticoid receptor (Homo sapiens) (UniProt P04150); test: qHTS assay for small molecule antagonists of glucocorticoid receptor signaling (AID 588533; active = well fitted inhibition curve with a large enough effect in the signal ratio, with a control signal flat, not every such curve was filed as active; the % refers to the signal ratio)
# Procedure, shortened: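 Antagonist-mode qHTS: compound titrations added to GRE-bla HeLa cells, then dexamethasone 2 nM final; 18 h, 37 C. CCF4 FRET fluorescence normalized to dexamethasone and DMSO; IC50 from Hill fit.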
# [13] = molecular target: Peroxisome proliferator-activated receptor gamma (Homo sapiens) (UniProt P37231); test: qHTS assay for small molecule agonists of peroxisome proliferator-activated receptor gamma signaling (AID 588536; active = well fitted curve in the direction sought with a large enough effect in the signal ratio, with a control signal flat, not every such curve was filed as active; the % refers to the signal ratio)
# Procedure, shortened: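 Beta-lactamase reporter read-out: CCF4 fluorescence (ex 405, em 460/530 nm) after 2 h at RT. HEK293 GeneBLAzer cells were treated for 16 h at 37 C. Hill fits gave EC50 and efficacy versus 2 uM rosiglitazone (100%) and DMSO (0%).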
# [14] = molecular target: Peroxisome proliferator-activated receptor gamma (Homo sapiens) (UniProt P37231); test: qHTS assay for small molecule antagonists of peroxisome proliferator-activated receptor gamma signaling (AID 588537; active = well fitted inhibition curve with a large enough effect in the signal ratio, with a control signal flat, not every such curve was filed as active; the % refers to the signal ratio;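 also: reporter cells co-stimulated with 50 nM rosiglitazone agonist during compound treatment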)
# Procedure, shortened: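 Fluorescence at 460 and 530 nm (405 nm excitation) reported beta-lactamase cleavage of CCF4 after 2 h room-temperature loading. HEK293 reporter cells in 1% charcoal/dextran-treated FBS had received compound and rosiglitazone for 16 h.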
# [15] = molecular target: Vitamin D3 receptor (Homo sapiens) (UniProt P11473); test: qHTS assay for small molecule antagonists of vitamin D receptor signaling (AID 588541);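 also: receptor activated by calcitriol during compound treatment; series mostly up to about 77 µM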
# Procedure, shortened: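 VDR-UAS-bla HEK293T cells in 2% charcoal-stripped FBS were stimulated with 1-alpha,25-dihydroxyvitamin D3 (3 nM final) plus compound for 16 h at 37 C. The beta-lactamase CCF4 readout was normalized to 50 nM agonist and DMSO, and Hill fits gave IC50.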
# [16] = molecular target: Vitamin D3 receptor (Homo sapiens) (UniProt P11473); test: qHTS assay for small molecule agonists of vitamin D receptor signaling (AID 588543)
# Procedure, shortened: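 Reporter cells (HEK293T, VDR-UAS-bla) were seeded in medium with 2% charcoal-stripped serum and incubated 5 h, then compounds in concentration series were added for 16 h at 37 °C. Stimulation was scaled between DMSO basal and 50 nM 1α,25-dihydroxyvitamin D3.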
# [17] = qHTS assay for small molecule agonists of retinoid X receptor alpha signaling (AID 588544); conditions: HEK293T RXRa-UAS-bla, beta-lactamase reporter, 18 h; 530 nm emission
# [18] = molecular target: Thyroid hormone receptor beta (Homo sapiens) (UniProt P10828); test: qHTS assay for small molecule agonists of thyroid hormone receptor beta signaling (AID 588545)
# Procedure, shortened: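 Beta-lactamase reporter activity under TR response element control is measured in HEK 293 cells after 18 hrs compound exposure. Signal is ratiometric CCF4 fluorescence, 460/530 nm.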
# [19] = qHTS assay for small molecule antagonists of retinoid X receptor alpha signaling (AID 588546; active = well fitted inhibition curve with a large enough effect in the signal ratio, with a control signal flat, not every such curve was filed as active; the % refers to the signal ratio;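 also: cells stimulated with 9-cis-retinoic acid as agonist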); conditions: HEK293T RXRa-UAS-bla, beta-lactamase ratio, antagonist mode; measured here: W530 green channel, cytotoxicity proxy
# Procedure, shortened: (§1)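 Beta-lactamase reporter inhibition, read as CCF4 fluorescence ratio (ex 405, em 460/530 nm) after 2 h at RT. HEK293T UAS-bla cells, 2500/well, were stimulated with 9-cis-RA at 500 or 100 nM final alongside test compound for 18 h at 37 C.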
# [20] = molecular target: Retinoic acid receptor RXR-alpha (Homo sapiens) (UniProt P19793); test: as above; conditions: HEK293T RXRa-UAS-bla, beta-lactamase ratio, antagonist mode
# Procedure, shortened: as §1
# [21] = molecular target: Thyroid hormone receptor beta (Homo sapiens) (UniProt P10828); test: qHTS assay for small molecule antagonists of thyroid hormone receptor beta signaling (AID 588547; active = well fitted inhibition curve with a large enough effect in the signal ratio, with a control signal flat, not every such curve was filed as active; the % refers to the signal ratio;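 also: cells stimulated with 0.4 nM T3 agonist during compound exposure; series mostly up to about 77 µM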); conditions: TR-UAS-bla HEK293, beta-lactamase ratio, antagonist mode, 18 h
# Procedure, shortened: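 TR-UAS-bla GripTite HEK293 cells in 2% charcoal/dextran FBS medium; compounds 0.59 nM to 92 uM with T3 at 0.4nM final, 18 h at 37 C. Beta-lactamase read by CCF4 fluorescence (460/530 nm); Hill fits gave IC50 and efficacy.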
# [22] = molecular target: Voltage-gated inwardly rectifying potassium channel KCNH2 (Homo sapiens) (UniProt Q12809); test: qHTS Assay for Small Molecule Inhibitors of the Human hERG Channel Activity (AID 588834; active = well fitted curve in the direction sought with a large enough effect; an effect the other way counts as inactive or inconclusive;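 also: top concentration of the series differs between compounds; lower thallium flux fluorescence means stronger hERG block; nearly all actives have a fitted effect of over 50% in size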)
# Procedure, shortened: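 Step 1: BacMam hERG transduction of U2OS, 4 hrs RT. Step 2: overnight 37 °C, plate 2000 cells/well, 4 hr. Step 3: FluxOR load, compound 10 min, stimulate, read fluorescence.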
# [23] = qHTS assay for small molecule agonists of the antioxidant response element (ARE) signaling pathway (AID 651741; active = well fitted activation curve with a large enough effect in the signal ratio; the % refers to the signal ratio)
# Procedure, shortened: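 Stably integrated ARE-beta-lactamase reporter HepG2 cells; 16 h compound incubation, 37 C; LiveBLAzer FRET substrate 2 h at room temperature; fluorescence intensity.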
# [24] = qHTS assay for small molecule activators of the p53 signaling pathway (AID 651743; active = well fitted activation curve with a large enough effect in the signal ratio, not every such curve was filed as active; the % refers to the signal ratio; also: series mostly up to about 92 µM); conditions: HCT-116 p53RE-bla, beta-lactamase FRET ratio, 16 h; activation: stronger effect = higher value
# Procedure, shortened: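 Following 16 hours of compound exposure at 37 C, HCT-116 cells bearing the p53RE-bla reporter were loaded with LiveBLAzer B/G FRET substrate for 2 hours at room temperature and fluorescence intensity was recorded.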
# Sequence of Estrogen receptor (Homo sapiens) (P03372 whole entry, looked up): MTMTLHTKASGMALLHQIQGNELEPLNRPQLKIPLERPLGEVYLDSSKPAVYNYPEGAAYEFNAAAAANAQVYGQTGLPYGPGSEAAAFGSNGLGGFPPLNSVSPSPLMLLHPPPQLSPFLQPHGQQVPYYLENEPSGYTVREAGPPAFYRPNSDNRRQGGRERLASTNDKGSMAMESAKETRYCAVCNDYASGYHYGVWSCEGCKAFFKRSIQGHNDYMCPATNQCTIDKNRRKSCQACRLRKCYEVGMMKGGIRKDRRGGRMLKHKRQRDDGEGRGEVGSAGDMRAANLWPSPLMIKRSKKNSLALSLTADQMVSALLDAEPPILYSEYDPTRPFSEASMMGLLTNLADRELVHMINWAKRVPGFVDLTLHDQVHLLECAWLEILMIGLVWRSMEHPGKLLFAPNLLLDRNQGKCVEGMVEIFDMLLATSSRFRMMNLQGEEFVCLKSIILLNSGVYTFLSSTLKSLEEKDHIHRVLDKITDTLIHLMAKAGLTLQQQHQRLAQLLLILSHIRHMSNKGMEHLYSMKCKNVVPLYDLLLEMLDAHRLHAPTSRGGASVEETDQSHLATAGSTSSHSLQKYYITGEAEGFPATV
# Sequence of Vitamin D3 receptor (Homo sapiens) (P11473 whole entry, looked up): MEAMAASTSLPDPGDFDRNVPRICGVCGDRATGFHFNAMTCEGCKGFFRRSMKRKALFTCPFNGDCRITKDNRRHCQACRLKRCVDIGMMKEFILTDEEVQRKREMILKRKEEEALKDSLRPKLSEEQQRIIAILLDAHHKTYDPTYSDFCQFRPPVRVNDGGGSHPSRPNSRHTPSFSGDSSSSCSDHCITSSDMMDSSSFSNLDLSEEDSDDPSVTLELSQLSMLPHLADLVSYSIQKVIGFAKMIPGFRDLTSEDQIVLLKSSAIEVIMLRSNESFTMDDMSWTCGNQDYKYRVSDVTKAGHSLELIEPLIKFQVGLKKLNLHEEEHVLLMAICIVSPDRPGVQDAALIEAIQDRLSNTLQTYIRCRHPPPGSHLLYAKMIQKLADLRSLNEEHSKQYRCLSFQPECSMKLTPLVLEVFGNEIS
# Sequence of Thyroid hormone receptor beta (Homo sapiens) (P10828 whole entry, looked up): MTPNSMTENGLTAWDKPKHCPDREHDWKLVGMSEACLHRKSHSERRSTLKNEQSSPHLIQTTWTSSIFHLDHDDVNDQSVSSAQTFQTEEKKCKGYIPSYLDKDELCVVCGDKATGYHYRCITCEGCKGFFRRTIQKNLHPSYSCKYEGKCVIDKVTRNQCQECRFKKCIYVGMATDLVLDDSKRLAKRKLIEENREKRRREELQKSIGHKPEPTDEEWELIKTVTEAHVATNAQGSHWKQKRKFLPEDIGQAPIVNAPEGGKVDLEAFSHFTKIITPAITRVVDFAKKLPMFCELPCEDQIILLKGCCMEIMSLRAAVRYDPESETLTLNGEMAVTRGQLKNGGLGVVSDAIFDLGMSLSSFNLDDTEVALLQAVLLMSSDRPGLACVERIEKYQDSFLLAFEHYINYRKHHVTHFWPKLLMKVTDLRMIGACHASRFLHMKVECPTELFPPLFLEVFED
# Sequence of Glucocorticoid receptor (Homo sapiens) (P04150 whole entry, looked up): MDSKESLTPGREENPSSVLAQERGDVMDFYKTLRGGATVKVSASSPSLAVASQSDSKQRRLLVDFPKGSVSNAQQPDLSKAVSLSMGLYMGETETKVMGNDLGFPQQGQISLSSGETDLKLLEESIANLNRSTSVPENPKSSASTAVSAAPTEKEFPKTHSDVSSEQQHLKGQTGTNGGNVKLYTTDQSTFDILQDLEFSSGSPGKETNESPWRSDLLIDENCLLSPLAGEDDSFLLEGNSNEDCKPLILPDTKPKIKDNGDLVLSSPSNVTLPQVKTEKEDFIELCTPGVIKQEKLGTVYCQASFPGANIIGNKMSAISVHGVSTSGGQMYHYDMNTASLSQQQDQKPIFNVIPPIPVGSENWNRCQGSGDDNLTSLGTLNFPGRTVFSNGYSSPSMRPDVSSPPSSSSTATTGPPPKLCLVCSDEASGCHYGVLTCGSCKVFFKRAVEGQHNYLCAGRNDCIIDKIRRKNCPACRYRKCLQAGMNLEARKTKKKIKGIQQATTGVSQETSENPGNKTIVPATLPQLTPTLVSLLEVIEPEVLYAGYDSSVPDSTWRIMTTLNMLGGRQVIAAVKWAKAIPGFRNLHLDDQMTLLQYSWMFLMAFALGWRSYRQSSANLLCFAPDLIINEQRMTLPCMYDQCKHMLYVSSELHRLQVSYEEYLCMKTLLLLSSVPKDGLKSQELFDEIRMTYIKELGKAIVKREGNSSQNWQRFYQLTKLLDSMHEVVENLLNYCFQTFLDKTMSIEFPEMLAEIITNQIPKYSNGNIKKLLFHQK
# Sequence of Retinoic acid receptor RXR-alpha (Homo sapiens) (P19793 whole entry, looked up): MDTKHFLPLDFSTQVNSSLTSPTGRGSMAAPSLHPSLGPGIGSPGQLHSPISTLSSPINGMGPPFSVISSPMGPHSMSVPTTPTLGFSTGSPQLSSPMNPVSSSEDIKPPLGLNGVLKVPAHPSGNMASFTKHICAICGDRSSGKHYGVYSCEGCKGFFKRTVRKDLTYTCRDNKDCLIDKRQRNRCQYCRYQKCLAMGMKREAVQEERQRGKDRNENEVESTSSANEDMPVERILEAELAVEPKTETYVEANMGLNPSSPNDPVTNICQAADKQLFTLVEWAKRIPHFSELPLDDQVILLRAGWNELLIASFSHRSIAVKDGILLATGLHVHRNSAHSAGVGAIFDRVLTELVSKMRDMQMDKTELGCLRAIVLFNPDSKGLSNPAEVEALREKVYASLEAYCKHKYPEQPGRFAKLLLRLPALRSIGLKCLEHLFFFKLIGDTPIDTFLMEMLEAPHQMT
# Sequence of Peroxisome proliferator-activated receptor gamma (Homo sapiens) (P37231 whole entry, looked up): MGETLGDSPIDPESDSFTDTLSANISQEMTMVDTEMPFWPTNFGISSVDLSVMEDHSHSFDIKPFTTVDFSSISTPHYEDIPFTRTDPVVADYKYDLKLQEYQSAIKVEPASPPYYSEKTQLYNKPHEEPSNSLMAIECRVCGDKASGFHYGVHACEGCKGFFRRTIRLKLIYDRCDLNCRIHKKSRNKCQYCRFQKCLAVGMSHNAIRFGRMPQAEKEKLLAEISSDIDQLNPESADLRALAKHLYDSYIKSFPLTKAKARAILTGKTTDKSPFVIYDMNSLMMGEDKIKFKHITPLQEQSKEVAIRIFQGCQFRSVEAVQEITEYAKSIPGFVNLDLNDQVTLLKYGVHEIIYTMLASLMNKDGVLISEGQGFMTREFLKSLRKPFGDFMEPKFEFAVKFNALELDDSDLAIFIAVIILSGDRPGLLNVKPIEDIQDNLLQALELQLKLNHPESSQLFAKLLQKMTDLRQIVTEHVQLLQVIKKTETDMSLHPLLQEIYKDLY
# Sequence of Voltage-gated inwardly rectifying potassium channel KCNH2 (Homo sapiens) (Q12809 whole entry, looked up): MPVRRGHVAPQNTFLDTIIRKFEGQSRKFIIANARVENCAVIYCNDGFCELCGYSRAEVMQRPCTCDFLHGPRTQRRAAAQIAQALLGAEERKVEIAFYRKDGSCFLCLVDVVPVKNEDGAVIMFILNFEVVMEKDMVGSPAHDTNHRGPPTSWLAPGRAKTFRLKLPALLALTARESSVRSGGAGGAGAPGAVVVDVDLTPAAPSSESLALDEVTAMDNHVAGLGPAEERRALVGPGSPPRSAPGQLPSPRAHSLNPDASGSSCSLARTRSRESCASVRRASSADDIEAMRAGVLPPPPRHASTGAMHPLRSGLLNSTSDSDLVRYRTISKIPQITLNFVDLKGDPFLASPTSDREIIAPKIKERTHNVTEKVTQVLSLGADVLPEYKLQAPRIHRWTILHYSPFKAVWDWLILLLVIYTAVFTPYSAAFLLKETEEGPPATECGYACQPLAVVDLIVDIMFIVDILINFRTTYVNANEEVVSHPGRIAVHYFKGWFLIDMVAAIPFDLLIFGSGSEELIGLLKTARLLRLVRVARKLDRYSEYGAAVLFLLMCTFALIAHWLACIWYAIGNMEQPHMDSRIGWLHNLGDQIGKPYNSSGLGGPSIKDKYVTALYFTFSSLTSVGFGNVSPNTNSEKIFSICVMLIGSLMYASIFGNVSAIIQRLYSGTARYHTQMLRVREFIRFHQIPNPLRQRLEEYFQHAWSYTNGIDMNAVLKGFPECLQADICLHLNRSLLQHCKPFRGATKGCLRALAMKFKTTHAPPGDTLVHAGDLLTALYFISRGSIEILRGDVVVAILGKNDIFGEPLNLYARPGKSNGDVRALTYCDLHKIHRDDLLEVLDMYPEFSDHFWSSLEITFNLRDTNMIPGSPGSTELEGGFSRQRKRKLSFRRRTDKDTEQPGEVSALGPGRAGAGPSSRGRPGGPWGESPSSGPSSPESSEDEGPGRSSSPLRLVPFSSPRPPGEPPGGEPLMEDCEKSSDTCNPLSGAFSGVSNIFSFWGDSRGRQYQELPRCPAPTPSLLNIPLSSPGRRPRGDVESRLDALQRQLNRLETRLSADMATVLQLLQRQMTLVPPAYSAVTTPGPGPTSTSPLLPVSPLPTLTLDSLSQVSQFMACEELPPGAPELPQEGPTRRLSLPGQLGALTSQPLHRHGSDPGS
# Sequence of Bile acid receptor (Homo sapiens) (Q96RI1 whole entry, looked up): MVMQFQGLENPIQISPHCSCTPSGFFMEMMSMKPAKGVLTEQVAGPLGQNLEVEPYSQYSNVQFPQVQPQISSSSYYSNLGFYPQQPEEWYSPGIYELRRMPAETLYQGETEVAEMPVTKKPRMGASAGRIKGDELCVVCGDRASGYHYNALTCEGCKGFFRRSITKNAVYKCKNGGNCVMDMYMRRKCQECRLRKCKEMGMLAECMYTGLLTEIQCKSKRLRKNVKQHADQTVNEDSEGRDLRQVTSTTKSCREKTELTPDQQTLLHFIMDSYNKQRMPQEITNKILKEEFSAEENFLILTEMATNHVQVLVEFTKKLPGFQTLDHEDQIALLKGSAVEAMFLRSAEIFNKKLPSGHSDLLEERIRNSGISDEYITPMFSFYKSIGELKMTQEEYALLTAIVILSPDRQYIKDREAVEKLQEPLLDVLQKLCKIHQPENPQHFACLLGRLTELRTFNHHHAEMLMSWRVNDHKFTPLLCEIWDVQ
compound,measurement,setting,value
CCCCCCCCCCCCCC(=O)O,Potency,[1],inactive
same,Potency,[2],inactive
same,Potency,[3],inactive
same,Potency,[4],inactive
same,Potency,[5],inactive
same,Potency,[6],inactive
same,outcome,[7],inactive
same,Potency,[8],inactive
same,Potency,[9],inactive
same,outcome,[10],inactive
same,activation,[11],-3.49% (inactive) and -3.58% (inactive)
same,Potency,[12],inactive
same,outcome,[13],inactive
same,outcome,[14],inactive
same,outcome,[15],inactive
same,outcome,[16],inactive
same,max response,[17],12.8% and -5.45%
same,outcome,[18],inactive
same,max response,[19],9.83% and 0.375%
same,max response,[20],-6.83% (inactive) and -2.87% (inactive)
same,activity change % (negative = inhibition),[21],8.19% (inactive) and 13.5% (inactive)
same,Potency,[22],inactive
same,Potency,[23],inactive
same,activation,[24],-1.59% (inactive) and 5.08% (inactive)
